# From PMC8384837, “Expanding the binding specificity for RNA recognition by a PUF domain”
# Changes are numbered by the printed parent chain.
# Key:
# Experiment in all cases: yeast three-hybrid, YBZ-1, SC-Leu-His + 0.5 mM 3-AT, 4 days
# Settings in all cases: tags: N-Gal4 AD-HA kept; label: inside an RPR1-promoter hybrid RNA with tandem MS2 sites; ssRNA
# PUM1 PUF domain R5-ERS = PUM1 PUF domain R5-ERS (Homo sapiens, UniProt Q14671 828-1176, C1007E;Q1011S)
# How it was run: (§1)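 Repeat regions from input (SC-Leu) and selection (SC-Leu-His + 0.5 mM 3-AT) plates were PCR-amplified and Illumina-sequenced after four days of growth. The cells were strain YBZ-1 with a LexA–MS2 coat fusion and a HIS3 reporter, co-expressing Pumilio-1 PUF domain libraries and matching RNA elements from a centromeric plasmid. The interaction score is the log change in variant frequency from input to selection, taken in log2 with a pseudocount of 1 for absent variants.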
# PUM1 PUF domain R5-DWG = PUM1 PUF domain R5-DWG (Homo sapiens, UniProt Q14671 828-1176, C1007D;R1008W;Q1011G)
# How it was run: as §1
# PUM1 PUF domain R8-IWK = PUM1 PUF domain R8-IWK (Homo sapiens, UniProt Q14671 828-1176, N1122I;Y1123W;Q1126K)
# How it was run: as §1
# PUM1 PUF domain R7-RCN = PUM1 PUF domain R7-RCN (Homo sapiens, UniProt Q14671 828-1176, S1079R;N1080C;E1083N)
# How it was run: as §1
# PUM1 PUF domain R6-DWI = target: T1, PUM1 PUF domain R6-DWI (Homo sapiens, UniProt Q14671 828-1176, N1043D;Y1044W;Q1047I)
# T1 sequence: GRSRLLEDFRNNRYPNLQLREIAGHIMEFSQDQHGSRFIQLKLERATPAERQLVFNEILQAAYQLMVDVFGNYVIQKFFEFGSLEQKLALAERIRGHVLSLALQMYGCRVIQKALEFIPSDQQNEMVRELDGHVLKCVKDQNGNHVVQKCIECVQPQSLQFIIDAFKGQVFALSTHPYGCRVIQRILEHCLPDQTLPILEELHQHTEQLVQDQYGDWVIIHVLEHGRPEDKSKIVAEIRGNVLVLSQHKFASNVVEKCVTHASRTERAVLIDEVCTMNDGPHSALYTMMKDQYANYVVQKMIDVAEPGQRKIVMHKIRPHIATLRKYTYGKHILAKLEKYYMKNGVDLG
# How it was run: as §1
# PUM1 PUF domain R6-VFG = target: T2, PUM1 PUF domain R6-VFG (Homo sapiens, UniProt Q14671 828-1176, N1043V;Y1044F;Q1047G)
# T2 sequence: T1 sequence with D216V, W217F, I220G
# How it was run: as §1
# PUM1 PUF domain R1-RRM = PUM1 PUF domain R1-RRM (Homo sapiens, UniProt Q14671 828-1176, S863R;Q867M)
# How it was run: as §1
# PUM1 PUF domain R1-GFR = PUM1 PUF domain R1-GFR (Homo sapiens, UniProt Q14671 828-1176, S863G;R864F;Q867R)
# How it was run: as §1
# PUM1 PUF domain R1-KMS = PUM1 PUF domain R1-KMS (Homo sapiens, UniProt Q14671 828-1176, S863K;R864M;Q867S)
# How it was run: as §1
# PUM1 PUF domain R1-KGA = PUM1 PUF domain R1-KGA (Homo sapiens, UniProt Q14671 828-1176, S863K;R864G;Q867A)
# How it was run: as §1
# PUM1 PUF domain R3-QPR = PUM1 PUF domain R3-QPR (Homo sapiens, UniProt Q14671 828-1176, C935Q;R936P;Q939R)
# How it was run: as §1
# PUM1 PUF domain R3-WWQ = PUM1 PUF domain R3-WWQ (Homo sapiens, UniProt Q14671 828-1176, C935W;R936W)
# How it was run: as §1
# PUM1 PUF domain R3-RTS = PUM1 PUF domain R3-RTS (Homo sapiens, UniProt Q14671 828-1176, C935R;R936T;Q939S)
# How it was run: as §1
# PUM1 PUF domain R3-MRE = PUM1 PUF domain R3-MRE (Homo sapiens, UniProt Q14671 828-1176, C935M;Q939E)
# How it was run: as §1
# PUM1 PUF domain R5-IRP = PUM1 PUF domain R5-IRP (Homo sapiens, UniProt Q14671 828-1176, C1007I;Q1011P)
# How it was run: as §1
# PUM1 PUF domain R5-RHR = PUM1 PUF domain R5-RHR (Homo sapiens, UniProt Q14671 828-1176, C1007R;R1008H;Q1011R)
# How it was run: as §1
# PUM1 PUF domain R8-SFR = PUM1 PUF domain R8-SFR (Homo sapiens, UniProt Q14671 828-1176, N1122S;Y1123F;Q1126R)
# How it was run: as §1
# PUM1 PUF domain R5-KFG = PUM1 PUF domain R5-KFG (Homo sapiens, UniProt Q14671 828-1176, C1007K;R1008F;Q1011G)
# How it was run: as §1
# PUM1 PUF domain R3-YSG = PUM1 PUF domain R3-YSG (Homo sapiens, UniProt Q14671 828-1176, C935Y;R936S;Q939G)
# How it was run: as §1
# PUM1 PUF domain R7-NTG = PUM1 PUF domain R7-NTG (Homo sapiens, UniProt Q14671 828-1176, S1079N;N1080T;E1083G)
# How it was run: as §1
# PUM1 PUF domain R5-DWG, sequence (Q14671 828-1176 C1007D/R1008W/Q1011G): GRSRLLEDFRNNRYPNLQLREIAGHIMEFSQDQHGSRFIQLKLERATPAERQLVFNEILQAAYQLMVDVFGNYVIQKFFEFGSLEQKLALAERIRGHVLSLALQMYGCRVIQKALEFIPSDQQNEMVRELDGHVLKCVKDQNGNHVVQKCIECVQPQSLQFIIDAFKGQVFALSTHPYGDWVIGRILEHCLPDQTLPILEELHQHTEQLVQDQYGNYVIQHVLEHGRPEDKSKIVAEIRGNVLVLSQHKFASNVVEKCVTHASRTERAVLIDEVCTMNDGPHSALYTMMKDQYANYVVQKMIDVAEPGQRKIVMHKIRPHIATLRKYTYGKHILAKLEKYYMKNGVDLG
# PUM1 PUF domain R5-KFG, sequence (Q14671 828-1176 C1007K/R1008F/Q1011G): as the sequence (Q14671 828-1176 C1007D/R1008W/Q1011G) above, with D180K, W181F counted along it
# PUM1 PUF domain R5-ERS, sequence (Q14671 828-1176 C1007E/Q1011S): as the sequence (Q14671 828-1176 C1007D/R1008W/Q1011G) above, with D180E, W181R, G184S counted along it
# PUM1 PUF domain R8-SFR, sequence (Q14671 828-1176 N1122S/Y1123F/Q1126R): as the sequence (Q14671 828-1176 C1007D/R1008W/Q1011G) above, with D180C, W181R, G184Q, N295S, Y296F, Q299R counted along it
# PUM1 PUF domain R3-MRE, sequence (Q14671 828-1176 C935M/Q939E): as the sequence (Q14671 828-1176 C1007D/R1008W/Q1011G) above, with C108M, Q112E, D180C, W181R, G184Q counted along it
# PUM1 PUF domain R1-GFR, sequence (Q14671 828-1176 S863G/R864F/Q867R): as the sequence (Q14671 828-1176 C1007D/R1008W/Q1011G) above, with S36G, R37F, Q40R, D180C, W181R, G184Q counted along it
# PUM1 PUF domain R1-KGA, sequence (Q14671 828-1176 S863K/R864G/Q867A): as the sequence (Q14671 828-1176 C1007D/R1008W/Q1011G) above, with S36K, R37G, Q40A, D180C, W181R, G184Q counted along it
# PUM1 PUF domain R7-NTG, sequence (Q14671 828-1176 S1079N/N1080T/E1083G): as the sequence (Q14671 828-1176 C1007D/R1008W/Q1011G) above, with D180C, W181R, G184Q, S252N, N253T, E256G counted along it
# PUM1 PUF domain R1-KMS, sequence (Q14671 828-1176 S863K/R864M/Q867S): as the sequence (Q14671 828-1176 C1007D/R1008W/Q1011G) above, with S36K, R37M, Q40S, D180C, W181R, G184Q counted along it
# PUM1 PUF domain R8-IWK, sequence (Q14671 828-1176 N1122I/Y1123W/Q1126K): as the sequence (Q14671 828-1176 C1007D/R1008W/Q1011G) above, with D180C, W181R, G184Q, N295I, Y296W, Q299K counted along it
sequence,measurement,setting,value
GGCUAGAACUAGUGGAUCCCCCGGCGCCCGGCGGCUCGAGCCCGGGUAAGUGUGAAUAGUCUGCAUGCCGCCGGGCGCCAUGCCUGCAGGUCGACUCUAGAAAACAUG,binding signal,PUM1 PUF domain R5-ERS,2.69 log2 enrichment (interaction score)
same,binding signal,PUM1 PUF domain R5-DWG,4.74 log2 enrichment (interaction score)
GGCUAGAACUAGUGGAUCCCCCGGCGCCCGGCGGCUCGAGCCCGGGUAAGGGUAAAUAGUCUGCAUGCCGCCGGGCGCCAUGCCUGCAGGUCGACUCUAGAAAACAUG,binding signal,PUM1 PUF domain R8-IWK,2.04 log2 enrichment (interaction score)
GGCUAGAACUAGUGGAUCCCCCGGCGCCCGGCGGCUCGAGCCCGGGUAAGUCUAAAUAGUCUGCAUGCCGCCGGGCGCCAUGCCUGCAGGUCGACUCUAGAAAACAUG,binding signal,PUM1 PUF domain R7-RCN,2.67 log2 enrichment (interaction score)
GGCUAGAACUAGUGGAUCCCCCGGCGCCCGGCGGCUCGAGCCCGGGUAAGUGAAAAUAGUCUGCAUGCCGCCGGGCGCCAUGCCUGCAGGUCGACUCUAGAAAACAUG,binding signal,PUM1 PUF domain R6-DWI,2.33 log2 enrichment (interaction score)
same,binding signal,PUM1 PUF domain R6-VFG,7.53 log2 enrichment (interaction score)
GGCUAGAACUAGUGGAUCCCCCGGCGCCCGGCGGCUCGAGCCCGGGUAAGUGUAAAUUGUCUGCAUGCCGCCGGGCGCCAUGCCUGCAGGUCGACUCUAGAAAACAUG,binding signal,PUM1 PUF domain R1-RRM,1.41 log2 enrichment (interaction score)
same,binding signal,PUM1 PUF domain R1-GFR,2.65 log2 enrichment (interaction score)
same,binding signal,PUM1 PUF domain R1-KMS,3.69 log2 enrichment (interaction score)
same,binding signal,PUM1 PUF domain R1-KGA,3.21 log2 enrichment (interaction score)
GGCUAGAACUAGUGGAUCCCCCGGCGCCCGGCGGCUCGAGCCCGGGUAAGUGUAAUUAGUCUGCAUGCCGCCGGGCGCCAUGCCUGCAGGUCGACUCUAGAAAACAUG,binding signal,PUM1 PUF domain R3-QPR,5.15 log2 enrichment (interaction score)
same,binding signal,PUM1 PUF domain R3-WWQ,2.48 log2 enrichment (interaction score)
same,binding signal,PUM1 PUF domain R3-RTS,3.18 log2 enrichment (interaction score)
same,binding signal,PUM1 PUF domain R3-MRE,0.23 log2 enrichment (interaction score)
GGCUAGAACUAGUGGAUCCCCCGGCGCCCGGCGGCUCGAGCCCGGGUAAGUGUAAAUAGUCUGCAUGCCGCCGGGCGCCAUGCCUGCAGGUCGACUCUAGAAAACAUG,binding signal,PUM1 PUF domain R5-IRP,2.35 log2 enrichment (interaction score)
same,binding signal,PUM1 PUF domain R6-VFG,3.57 log2 enrichment (interaction score)
same,binding signal,PUM1 PUF domain R5-RHR,1.95 log2 enrichment (interaction score)
same,binding signal,PUM1 PUF domain R8-SFR,5.31 log2 enrichment (interaction score)
same,binding signal,PUM1 PUF domain R5-KFG,3.88 log2 enrichment (interaction score)
same,binding signal,PUM1 PUF domain R5-ERS,3.92 log2 enrichment (interaction score)
same,binding signal,PUM1 PUF domain R5-DWG,2.74 log2 enrichment (interaction score)
GGCUAGAACUAGUGGAUCCCCCGGCGCCCGGCGGCUCGAGCCCGGGUAAGUGUAAGUAGUCUGCAUGCCGCCGGGCGCCAUGCCUGCAGGUCGACUCUAGAAAACAUG,binding signal,PUM1 PUF domain R3-WWQ,5.35 log2 enrichment (interaction score)
same,binding signal,PUM1 PUF domain R3-YSG,2.43 log2 enrichment (interaction score)
same,binding signal,PUM1 PUF domain R3-MRE,5.14 log2 enrichment (interaction score)
GGCUAGAACUAGUGGAUCCCCCGGCGCCCGGCGGCUCGAGCCCGGGUAAGUUUAAAUAGUCUGCAUGCCGCCGGGCGCCAUGCCUGCAGGUCGACUCUAGAAAACAUG,binding signal,PUM1 PUF domain R7-NTG,5.69 log2 enrichment (interaction score)
GGCUAGAACUAGUGGAUCCCCCGGCGCCCGGCGGCUCGAGCCCGGGUAAGCGUAAAUAGUCUGCAUGCCGCCGGGCGCCAUGCCUGCAGGUCGACUCUAGAAAACAUG,binding signal,PUM1 PUF domain R8-SFR,4.79 log2 enrichment (interaction score)
GGCUAGAACUAGUGGAUCCCCCGGCGCCCGGCGGCUCGAGCCCGGGUAAGUGUUAAUAGUCUGCAUGCCGCCGGGCGCCAUGCCUGCAGGUCGACUCUAGAAAACAUG,binding signal,PUM1 PUF domain R5-RHR,4.52 log2 enrichment (interaction score)
same,binding signal,PUM1 PUF domain R5-KFG,5.35 log2 enrichment (interaction score)
same,binding signal,PUM1 PUF domain R5-DWG,5.02 log2 enrichment (interaction score)
GGCUAGAACUAGUGGAUCCCCCGGCGCCCGGCGGCUCGAGCCCGGGUAAGUGUCAAUAGUCUGCAUGCCGCCGGGCGCCAUGCCUGCAGGUCGACUCUAGAAAACAUG,binding signal,PUM1 PUF domain R5-KFG,5.1 log2 enrichment (interaction score)
same,binding signal,PUM1 PUF domain R5-ERS,0.61 log2 enrichment (interaction score)
same,binding signal,PUM1 PUF domain R5-DWG,2.09 log2 enrichment (interaction score)
GGCUAGAACUAGUGGAUCCCCCGGCGCCCGGCGGCUCGAGCCCGGGUAAGUGUAAAUCGUCUGCAUGCCGCCGGGCGCCAUGCCUGCAGGUCGACUCUAGAAAACAUG,binding signal,PUM1 PUF domain R1-RRM,2.95 log2 enrichment (interaction score)
same,binding signal,PUM1 PUF domain R1-GFR,5.46 log2 enrichment (interaction score)
same,binding signal,PUM1 PUF domain R1-KGA,3.08 log2 enrichment (interaction score)
